# Test results as given in PubChem BioAssay (NCATS).
# Results filed as inconclusive are left out. A call without a number means that no potency is given here. Calls of active or inactive are those of the source. Unless noted, calls come from the whole dose curve.
# Legend:
# [1] = Cytotoxicity counterscreen for inhibitors of SARS-CoV-2 cell entry (AID 1645845); note: nearly all actives have a fitted effect of over 50% in size
# In short: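 Expi293F/hACE2 cells seeded overnight; cpd pin-transferred in DMSO, 1 h preincubation, + media, 48 h 37 C 5% CO2; ATPLite 1step luminescence; normalized to cells and no cells.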
# [2] = Primary qHTS to identify inhibitors of SARS-CoV-2 cell entry (AID 1645846); settings: activity change, negative = inhibition: at 57.1 µM (top of the series) unless noted; note: nearly all actives have a fitted effect of over 45% in size
# In short: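 HEK293 cells stably expressing human ACE2, pre-treated 1 h with compound, then infected with MLV particles pseudotyped with Wuhan-Hu-1 spike (C-terminal 19-aa truncation). Luciferase luminescence after 48 h at 37 °C, normalised to spike PP and bald PP.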
# CRL-7250 = normal cell line; assay: qHTS assay to identify novel small-molecules to repurpose for Merkel cell carcinoma treatment (AID 1296009; active = well fitted curve in the direction sought with a large enough effect; an effect the other way counts as inactive or inconclusive; note: nearly all actives have a fitted effect of over 60% in size); settings: MCC and control cell lines, CellTiter-Glo viability, 72 h; series mostly up to 92 µM
# In short: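 Cells exposed to NPC (8-point) and MIPE (11-point) compound dilutions for 72 hr at 37 degree celsius; viability read by CellTiter-Glo luminescence, normalized to no-cell and DMSO in-plate controls.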
# [3] = target: Nuclear receptor subfamily 1 group I member 3 (Homo sapiens) (UniProt Q14994); assay: Primary qHTS for antagonist of constitutive androstane receptor (CAR) against the NCATS DSHEA and TCM libraries (AID 1794836; active = well fitted curve in the direction sought with a large enough effect; an effect the other way counts as inactive or inconclusive)
# Chain of Nuclear receptor subfamily 1 group I member 3 (Homo sapiens) (Q14994 whole entry, looked up): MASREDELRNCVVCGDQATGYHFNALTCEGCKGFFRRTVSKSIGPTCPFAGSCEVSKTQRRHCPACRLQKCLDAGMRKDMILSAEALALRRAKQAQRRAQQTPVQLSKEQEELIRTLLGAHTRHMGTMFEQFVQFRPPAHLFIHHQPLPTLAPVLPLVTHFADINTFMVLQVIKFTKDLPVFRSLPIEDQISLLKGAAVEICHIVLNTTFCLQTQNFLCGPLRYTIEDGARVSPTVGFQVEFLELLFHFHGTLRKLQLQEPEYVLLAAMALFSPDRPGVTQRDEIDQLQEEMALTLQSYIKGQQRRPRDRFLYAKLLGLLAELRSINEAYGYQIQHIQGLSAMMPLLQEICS
# In short: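 HepG2 cells stably carrying hCAR and a CYP2B6 luciferase reporter (2,500 cells/well) attached for 5 h, then received compounds with 48 uM CITCO for 24 h at 37C. ONE-Glo luminescence read antagonism; CellTiter-Fluor (405/540 nm) gave viability.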
# [4] = P-glycoprotein substrates identified in KB-8-5-11 adenocarcinoma cell line, qHTS therapeutic library screen (AID 1346987; active = well fitted curve in the direction sought with a large enough effect; an effect the other way counts as inactive or inconclusive; note: potency is the fitted concentration of half-maximal effect; nearly all actives have a fitted effect of over 65% in size)
# In short: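 P-gp-mediated resistance screen: KB-8-5-11 cells treated 72 h with compounds in dose-response. CellTiter-Glo viability.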
# [5] = Primary qHTS for inhibitors of SARS-S pseudo-typed particle cell entry (AID 1479145); note: nearly all actives have a fitted effect of over 45% in size
# [6] = Primary qHTS for Huh7 cytotoxicity: counterscreen for inhibitors of MERS-S pseudotyped particle cell entry (AID 1479147); settings: outcome: dose series up to 57.1 µM unless noted
# [7] = Primary qHTS for inhibitors of MERS-S pseudo-typed particle cell entry (AID 1479149); note: nearly all actives have a fitted effect of over 60% in size
# [8] = Primary qHTS for Vero E6 cytotoxicity: counterscreen for inhibitors of SARS-S pseudo-typed particle cell entry (AID 1479150); settings: outcome: dose series up to 57.1 µM unless noted
# [9] = target: Glutathione peroxidase 1 (Homo sapiens) (UniProt P07203); assay: Primary qHTS Assay for Inhibitors of Recombinant Selenoprotein Glutathione Peroxidase 1 (GPX1) (AID 1845191; active = well fitted curve in the direction sought with a large enough effect; an effect the other way counts as inactive or inconclusive; note: nearly all actives have a fitted effect of over 65% in size)
# Chain of Glutathione peroxidase 1 (Homo sapiens) (P07203 whole entry, looked up): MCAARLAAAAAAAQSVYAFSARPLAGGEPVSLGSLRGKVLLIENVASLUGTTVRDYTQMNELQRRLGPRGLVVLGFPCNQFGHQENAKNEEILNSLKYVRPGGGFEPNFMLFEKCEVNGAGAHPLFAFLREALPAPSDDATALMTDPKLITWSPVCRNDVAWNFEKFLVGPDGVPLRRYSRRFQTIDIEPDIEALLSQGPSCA
# In short: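 Recombinant GPX1 (10 nM final) was preincubated with compound for 30 min at room temperature, then reacted with 1 mM GSH, 0.5 mM CHP, 0.5 mM NADPH and 100 nM glutathione reductase; NADPH fluorescence (340/450 nm) was read at 0 and 15 min.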
# [10] = target: Phospholipid hydroperoxide glutathione peroxidase GPX4 (Homo sapiens) (UniProt P36969); assay: Primary qHTS Assay for Inhibitors of Recombinant Selenoprotein Glutathione Peroxidase 4 (GPX4) (AID 1845192; active = well fitted curve in the direction sought with a large enough effect; an effect the other way counts as inactive or inconclusive; note: nearly all actives have a fitted effect of over 65% in size)
# Chain of Phospholipid hydroperoxide glutathione peroxidase GPX4 (Homo sapiens) (P36969 whole entry, looked up): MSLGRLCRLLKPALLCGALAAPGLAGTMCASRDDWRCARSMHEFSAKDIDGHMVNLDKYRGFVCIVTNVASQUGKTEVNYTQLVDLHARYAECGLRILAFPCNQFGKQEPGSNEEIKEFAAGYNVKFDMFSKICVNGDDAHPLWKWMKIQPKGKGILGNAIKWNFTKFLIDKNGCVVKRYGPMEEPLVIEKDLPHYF
# In short: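 GR-coupled readout: 100 nM GR, 1 mM GSH, 0.5 mM NADPH; NADPH fluorescence (ex 340/em 450 nm) read at t=0 and after 15 min RT. GPX4 200 nM, preincubated 30 min with compound; substrate 0.5 mM CHP.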
# [11] = qHTS for Inhibitors of the Functional Ribonucleoprotein Complex (vRNP) of Lassa (LASV) Arenavirus: LASV Primary Screen - GLuc reporter signal (AID 1347082; calls by dose curve; tested in HEK293 reporter line; note: potency is the fitted concentration of half-maximal effect; nearly all actives have a fitted effect of over 60% in size)
# [12] = Confirmatory qHTS for VERO E6 Cytotoxicity Assay: Counterscreen for SARS-CoV-2 CPE Assay (AID 1508605); note: nearly all actives have a fitted effect of over 60% in size
# [13] = Confirmatory qHTS for activators (rescue) of SARS-CoV-2 Cytopathic Effect (CPE) (AID 1508606); note: potency is the fitted concentration of half-maximal effect; nearly all actives have a fitted effect of over 70% in size
structure (smiles),measurement,setting,value
CCNCc1nc2c(N)nc3ccccc3c2n1CC(C)(C)O,Potency,[1],inactive
same,"activity change, negative = inhibition",[2],-33.4%
same,Potency,CRL-7250,inactive
CC(=O)O[C@@H]1C[C@@H](C)[C@](O)(CCC2=CC(=O)OC2)[C@@]2(C)CCCC(C)(C)C12 (some centres undefined),Potency,[3],inactive
same,Potency,CRL-7250,inactive
CC(C)=CCC(O)/C(C)=C/CO[C@@H]1O[C@H](CO)[C@@H](O)[C@H](O)[C@H]1O (some centres undefined),Potency,[3],inactive
same,Potency,CRL-7250,inactive
N#Cc1cccc(-c2c[nH]c3ncnc(N4CCOCC4)c23)c1,Potency,[1],inactive
same,Potency,[2],inactive
same,Potency,CRL-7250,inactive
CCS(=O)(=O)N1CCC([C@@H](C)n2c(C)c(C(=O)NCc3c(OC)cc(C)[nH]c3=O)c3ccccc32)CC1,Potency,[1],inactive
same,Potency,CRL-7250,inactive
C=C1C[C@@]2(O)O[C@@]3(C[C@H]2C(C)C)[C@@H](C)CC[C@@H]13,Potency,[1],inactive
same,Potency,[2],inactive
same,Potency,CRL-7250,inactive
C[C@]12CC[C@H]3[C@@H](CCC4=CC(=O)CC[C@@]43C)[C@@H]1CC[C@@H]2OC(=O)CCc1ccccc1,Potency,[4],10 µM (active)
same,Potency,[5],inactive
same,outcome,[6],inactive
same,Potency,[7],inactive
same,outcome,[8],inactive
same,Potency,[1],inactive
same,"activity change, negative = inhibition",[2],-18.9%
same,Potency,[9],inactive
same,Potency,[10],inactive
CC(C)OC(=O)CCCC=CC[C@@H]1[C@H](C=C[C@@H](O)COc2cccc(C(F)(F)F)c2)[C@H](O)C[C@@H]1O,Potency,[11],38.5 µM (active)
CC(=O)O[C@@H]1CC2C(C)(C)C(=O)C=C[C@]2(C)C2CC[C@]3(C)C(=CC(=O)O[C@H]3c3ccoc3)[C@@]21C (some centres undefined),Potency,[4],14.6 µM (active)
same,Potency,[12],inactive
same,Potency,[13],11.2 µM (active)
same,Potency,[9],inactive
